An excerpt weighted towards active compounds, which were near 6.6% of everything screened.
GRIN3A LBD mod = modulates the human NR3A ligand-binding domain. NR3A LBD differential scanning fluorimetry, Tm shift; 0% = protein alone, 100% = glycine-bound protein. Tm shift relative to glycine control, % at 25 µM. 340,000 tested, 2.5% active;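 active = melting temperature shift of at least 10% of the positive control shift, at one fixed dose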
CSC inhib = cancer stem cell inhibition | cancer stem cell-like cells viability, luminescence | inhibition, % at 7.5 µM | 300,000 tested, 1.1% active | AID 2717; in the data active = inhibition above about 75%; inconclusive = no clear call, values can overlap the other calls; tested in HMLE shEcad cells
Mdm2-MdmX inh = disrupts the human Mdm2-MdmX interaction; O15151+Q00987; SaOS-2 split-luciferase Mdm2/MdmX complementation, luminescence; inhibition, % at 8 µM; 330,000 tested, 3% active; AID 485346;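 active = inhibition of at least 50% at 8 µM in the primary screen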
Target sequence (O15151 whole entry, looked up): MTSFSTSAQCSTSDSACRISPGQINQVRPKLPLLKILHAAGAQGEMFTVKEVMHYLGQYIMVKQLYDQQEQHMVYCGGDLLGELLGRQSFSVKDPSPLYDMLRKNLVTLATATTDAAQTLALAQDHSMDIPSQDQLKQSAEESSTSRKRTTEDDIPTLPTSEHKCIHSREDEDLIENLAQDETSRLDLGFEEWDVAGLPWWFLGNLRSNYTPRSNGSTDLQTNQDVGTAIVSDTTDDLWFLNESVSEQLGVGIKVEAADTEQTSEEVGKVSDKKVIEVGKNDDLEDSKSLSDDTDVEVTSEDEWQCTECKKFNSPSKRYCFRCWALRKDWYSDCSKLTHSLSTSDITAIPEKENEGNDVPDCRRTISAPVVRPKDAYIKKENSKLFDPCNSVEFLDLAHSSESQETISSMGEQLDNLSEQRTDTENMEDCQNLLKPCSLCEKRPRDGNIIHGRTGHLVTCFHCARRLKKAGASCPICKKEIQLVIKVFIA
Target sequence (Q00987 whole entry, looked up): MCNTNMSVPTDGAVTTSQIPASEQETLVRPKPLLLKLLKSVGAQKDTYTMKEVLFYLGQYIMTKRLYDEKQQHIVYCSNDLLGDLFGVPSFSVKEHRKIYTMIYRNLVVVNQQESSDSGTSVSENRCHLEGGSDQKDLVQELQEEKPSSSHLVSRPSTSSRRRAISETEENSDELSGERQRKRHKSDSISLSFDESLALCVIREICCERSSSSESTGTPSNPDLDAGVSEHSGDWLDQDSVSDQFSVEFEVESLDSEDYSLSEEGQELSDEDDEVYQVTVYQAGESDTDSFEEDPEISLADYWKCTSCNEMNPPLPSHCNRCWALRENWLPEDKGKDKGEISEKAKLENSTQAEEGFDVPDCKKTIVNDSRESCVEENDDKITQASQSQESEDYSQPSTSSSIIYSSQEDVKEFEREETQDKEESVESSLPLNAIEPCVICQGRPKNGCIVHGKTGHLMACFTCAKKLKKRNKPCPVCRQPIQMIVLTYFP
Beta cell apopt = beta cell apoptosis inhibition; INS-1E cytokine-induced death, ATP luminescence, 48 h; percent of positive-control rescue, neutral wells zero; protection from apoptosis, % (no concentration beside the values); 300,000 tested, 0.8% active;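 active = Every replicate reaches about 75%, or at least half do and their mean reaches it too, limit read from the data; inconclusive = At least half of replicates reach the limit but their mean does not; inactive = Under half of replicates reach the limit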;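 also: 0% = cytokine-treated negative control wells and 100% = positive control rescue; higher means more ATP so stronger rescue from cytokine killing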
MPTP block = inhibitors of mitochondrial permeability transition pore | isolated mouse mitochondria, Ca2+ swelling absorbance, 30 min | inhibition, % at 10 µM | 360,000 tested, 1.4% active | AID 602449;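 active = inhibition of 50% or more, scaled per plate between neutral and stimulator controls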;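 also: 0% = DMSO wells given calcium and 100% = 1 mM EGTA wells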
Gli-Sufu block = Gli-Sufu pathway antagonism; inhibition, % at 5 µM; Sufu-KO-LIGHT fibroblasts, Gli luciferase reporter luminescence; 340,000 tested, 0.74% active;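 active = inhibition above about 55%, limit read from the data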;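 also: 0% = DMSO-treated cells and 100% = wells with medium but no cells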
* hit, by the source's call.

`COc1ccc(-c2c(C#Cc3ccsc3)c3cc(-c4ccc5cc[nH]c5c4)ccc3n2C)cc1` gave GRIN3A LBD mod 12*, CSC inhib 13, Mdm2-MdmX inh 4, Beta cell apopt 3, MPTP block 0 and Gli-Sufu block 8.
For CCOC(=O)C1=C(COC(=O)CCNS(=O)(=O)c2ccc(NC(C)=O)cc2)NC(=O)NC1C (stereo unspecified) the results were GRIN3A LBD mod -2, CSC inhib 8, Mdm2-MdmX inh -17, Beta cell apopt -2, MPTP block 0 and Gli-Sufu block -10.
COc1cccc(Nc2ncnc3c2cnn3-c2cccc(C)c2)c1 was read as GRIN3A LBD mod 13*, CSC inhib 11, Mdm2-MdmX inh -10, Beta cell apopt 8, MPTP block 10 and Gli-Sufu block -65.
For O=C1C=C(N2CCCCC2)C2(CCCCC2)O1 the results were GRIN3A LBD mod -2, CSC inhib -3, Mdm2-MdmX inh -28, Beta cell apopt 1, MPTP block 0 and Gli-Sufu block -6.
Screening CC(NC(=O)CN1C(=O)NC2(CCCCCC2)C1=O)c1ccccc1Cl (stereo unspecified) returned GRIN3A LBD mod 0, CSC inhib 11, Mdm2-MdmX inh -35, Beta cell apopt 1, MPTP block 0 and Gli-Sufu block 3.
`Cc1cc(-c2ccccc2)nc(N/N=C/c2ccc(O)cc2)n1` gave GRIN3A LBD mod 7, Mdm2-MdmX inh 15, MPTP block -2 and Gli-Sufu block -13.
For O=S(=O)(Nc1ccccc1)c1ccc(-c2cnc(C3CC3)o2)cc1 the results were GRIN3A LBD mod -9, CSC inhib 55, Mdm2-MdmX inh 49, Beta cell apopt 3, MPTP block -1 and Gli-Sufu block 5.
`CSCCC(NC(=O)c1ccccc1Cl)C(=O)N1CCCCC1` (stereo unspecified) gave GRIN3A LBD mod -1, CSC inhib 9, Mdm2-MdmX inh -1, Beta cell apopt 0, MPTP block -1 and Gli-Sufu block -8.
For O=C(CSc1nc2ncc(Cl)cc2[nH]1)c1c[nH]c2ccccc12 the results were GRIN3A LBD mod 6, CSC inhib -8, Mdm2-MdmX inh 6, Beta cell apopt 8, MPTP block 34 and Gli-Sufu block 0.
C=CCn1c(SCC(=O)NC2CCCC2)nc2sc(C)cc2c1=O was read as GRIN3A LBD mod 21*, CSC inhib 13, Mdm2-MdmX inh -10, Beta cell apopt 0, MPTP block 0 and Gli-Sufu block 5.
`O=S(=O)(c1ccc(NCCOc2ccccc2)nc1)N1CCCC1` gave GRIN3A LBD mod 1, Mdm2-MdmX inh 3, Beta cell apopt 8, MPTP block 0 and Gli-Sufu block -1.
Screening CCOC(=O)c1cc(-c2ccccc2)nn1CC1CC(c2ccc(OC)cc2)=NO1 (stereo unspecified) returned GRIN3A LBD mod 13*, CSC inhib 44, Mdm2-MdmX inh 3, Beta cell apopt 0, MPTP block 0 and Gli-Sufu block 17.
For CCCCC(=O)N(c1ccc(C(=O)O)cc1)c1nc(-c2ccc(Cl)cc2)c(CC)s1 the results were GRIN3A LBD mod 5, CSC inhib 67, Mdm2-MdmX inh 4, Beta cell apopt 6, MPTP block 3 and Gli-Sufu block -27.
Cc1ccc(C(=O)Nn2c(N)c(S(=O)(=O)c3ccc(C)cc3)c3nc4ccccc4nc32)cc1 was read as GRIN3A LBD mod 7, CSC inhib 11, Mdm2-MdmX inh -4, Beta cell apopt 5, MPTP block 20 and Gli-Sufu block -1.
O=C(OCC(=O)N1CCCC1)c1ccccc1C(=O)c1ccccc1 was read as GRIN3A LBD mod 0, CSC inhib -10, Mdm2-MdmX inh -19, Beta cell apopt -1, MPTP block -1 and Gli-Sufu block -15.
For N#Cc1ccc(S(=O)(=O)N2CCc3[nH]c4ccc(F)cc4c3C2)cc1 the results were GRIN3A LBD mod 11*, CSC inhib 5, Mdm2-MdmX inh -1, Beta cell apopt 0, MPTP block 4 and Gli-Sufu block 12.
`COc1cc(NC(=O)c2cc(-c3cccnc3)nc3ccc(Br)cc23)cc(OC)c1` gave GRIN3A LBD mod 10*, CSC inhib 5, Mdm2-MdmX inh 23, Beta cell apopt 14, MPTP block 1 and Gli-Sufu block 14.
For O=C1N/C(=N\S(=O)(=O)c2ccccc2)S/C1=C\c1cc([N+](=O)[O-])ccc1O the results were GRIN3A LBD mod 14*, CSC inhib 0, Mdm2-MdmX inh -15, Beta cell apopt 4, MPTP block 0 and Gli-Sufu block 3.
For O=Nc1c(O)c2ccccc2c2ccccc12 the results were GRIN3A LBD mod -5, CSC inhib 122*, Beta cell apopt 109*, MPTP block 2 and Gli-Sufu block 12.
Screening COc1ccc(S(=O)(=O)N(C(C)=O)c2ccc(OC(C)=O)c3ccccc23)cc1[N+](=O)[O-] returned GRIN3A LBD mod -1, CSC inhib 22, Mdm2-MdmX inh 22, Beta cell apopt 106*, MPTP block 3 and Gli-Sufu block 13.
Screening Nc1nc(SCC(=O)NCCc2ccccc2)[nH]c(=O)c1-c1ccccc1 returned CSC inhib -2 and Mdm2-MdmX inh 32.
For CCNCc1cc(Cl)c(OCc2ccccc2)c(OCC)c1 the results were GRIN3A LBD mod -1, CSC inhib -8, Mdm2-MdmX inh 38, Beta cell apopt 2, MPTP block 18 and Gli-Sufu block -7.
For CCCCC(=O)Nc1c(C)cc(C)cc1Cl the results were GRIN3A LBD mod 14*, CSC inhib -9, Mdm2-MdmX inh 0, Beta cell apopt -8, MPTP block 1 and Gli-Sufu block -18.
Screening Cn1cnc(Sc2ncnc3nc[nH]c23)c1[N+](=O)[O-] returned GRIN3A LBD mod 3, CSC inhib 84*, Mdm2-MdmX inh 17, Beta cell apopt -3, MPTP block 1 and Gli-Sufu block 0.
`O=C(CSc1nc2ccccc2c(=O)[nH]1)Nc1ccccc1N1CCOCC1` gave GRIN3A LBD mod -1, CSC inhib 4, Mdm2-MdmX inh -8, Beta cell apopt 15, MPTP block 0 and Gli-Sufu block -8.
For COc1ccccc1NS(=O)(=O)c1cc(NC(=O)Nc2ccc(Cl)cc2Cl)ccc1N1CCCCC1 the results were GRIN3A LBD mod 12*, CSC inhib 38, Mdm2-MdmX inh 42, Beta cell apopt 40, MPTP block 43 and Gli-Sufu block -1.
Screening CC/C(=N\NC(=O)c1nnn(-c2nonc2N)c1-c1cccs1)c1ccccc1 returned GRIN3A LBD mod -2, CSC inhib -16, Mdm2-MdmX inh 11, Beta cell apopt 2, MPTP block -3 and Gli-Sufu block -2.
`COc1ccccc1N1CCN(Cc2cc(=O)oc3ccccc23)CC1` gave MPTP block -3.
